Counter-ions that a name gives are not always drawn.
Legend:
Conditions in all cases: 10 µM; exposure time 6 h
[1] = system: Danio rerio larvae (5 dpf); test: difference in excitability vs DMSO (percentage points); higher = more excitable than DMSO
Summary of the method: (§1)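 Wild-type 5 dpf zebrafish larvae in 96-well plates were given 100 µL egg water containing library compound at 10 µM final for 6 h. After 3 h of exposure, plates at 28.5 ℃ were photographed every 6 s during a 3-h programme of moving lines and 100 ms, 400Hz tones. Z-LaP Tracker (a DeepLabCut model) quantified each behaviour, averaged over 48 larvae per compound. Values are the compound mean minus the DMSO-vehicle control, in percentage points.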

[2] = system: Danio rerio larvae (5 dpf); test: difference in startle response vs DMSO (percentage points); higher = stronger startle than DMSO
Summary of the method: as §1

[3] = system: Danio rerio larvae (5 dpf); test: difference in activity during first hour vs DMSO (percentage points); higher = more activity than DMSO
Summary of the method: as §1

[4] = system: Danio rerio larvae (5 dpf); test: difference in habituation to acoustic stimuli vs DMSO (percentage points); higher = more habituation than DMSO
Summary of the method: as §1

[5] = system: Danio rerio larvae (5 dpf); test: difference in combined optomotor response to red, green and blue moving lines vs DMSO (percentage points); higher = stronger optomotor response than DMSO
Summary of the method: as §1

Row | SMILES | difference in excitability [1] | difference in startle response [2] | difference in activity during first hour [3] | difference in habituation to acoustic stimuli [4] | difference [5]
1 | CC(C)(C)NC(=O)[C@@H]1CN(Cc2cccnc2)CCN1C[C@@H](O)C[C@@H](Cc1ccccc1)C(=O)N[C@H]1c2ccccc2C[C@H]1O [Indinavir (sulfate)] | -11.9 | -2.27 | 1.38 | 11.2 | -0.405
2 | Cc1[nH]c2ccccc2c1CCNCc1ccc(/C=C/C(=O)NO)cc1 [Panobinostat] | 7 | -4.96 | -8.62 | 3.43 | 1.65
3 | CC(C)NCC(O)c1cc(O)cc(O)c1 (stereo not given) [Metaproterenol (hemisulfate)] | 3.08 | 0.666 | 26.4 | -8.48 | 1.44
4 | C[C@@](Cc1ccc(O)c(O)c1)(NN)C(=O)O [Carbidopa (hydrate)] | 5.76 | 3.77 | 4.48 | -7.23 | 6.07
5 | CN(C)CCCN1c2ccccc2CCc2ccc(Cl)cc21 [Clomipramine (hydrochloride)] | 0.766 | 1.97 | -14.9 | -3.04 | -3.76
6 | CC(C)[C@H](N)C(=O)OCCOCn1cnc2c(=O)[nH]c(N)nc21 [L-Valacyclovir (hydrochloride)] | 6.67 | 6.55 | 5.61 | -8.71 | -5.74
7 | CCC1(c2ccccc2)C(=O)NCNC1=O [Primidone] | 3.77 | 4.38 | 11.2 | -0.65 | 9.02
8 | Cc1cc(Nc2ncc(Cl)c(Nc3ccccc3S(=O)(=O)C(C)C)n2)c(OC(C)C)cc1C1CCNCC1 [Ceritinib] | 23.6 | -3.09 | -7.86 | -6.25 | -1.6
9 | C[C@]12CC[C@@H]3c4ccc(O)cc4CC[C@H]3[C@@H]1CC[C@@H]2O [17β-Estradiol] | 14.6 | -4.36 | -22.1 | -4.38 | -11.6
10 | Cc1ccc(O)c([C@H](CCN(C(C)C)C(C)C)c2ccccc2)c1 [Tolterodine (tartrate)] | 11.1 | -0.221 | -20.3 | -5.38 | -10.6
11 | O=c1[nH]c(=O)n([C@H]2C[C@H](O)[C@@H](CO)O2)cc1C(F)(F)F [Trifluorothymidine] | -0.163 | -3.06 | 5.45 | -4.69 | 1.93
12 | CC1OC2(CS1)CN1CCC2CC1 (stereo not given) [Cevimeline (hydrochloride)] | -6.36 | -3.25 | 16.4 | -3.9 | -1.46
13 | N[C@@H]1CCCCN(c2c(F)cc3c(=O)c(C(=O)O)cn(C4CC4)c3c2Cl)C1 [Besifloxacin (hydrochloride)] | 13 | 0.0054 | 5.97 | -5.08 | 0.455
14 | OC[C@H]1O[C@@H](O[C@@H]2[C@@H](CO)OC(O)(CO)[C@H]2O)[C@H](O)[C@@H](O)[C@H]1O (mixture of isomers) [Lactulose] | 2.43 | -1.72 | -2.1 | -4.39 | -4.94
15 | Cc1ccc(S(=O)(=O)NC(=O)NN2CCCCCC2)cc1 [Tolazamide] | 7.01 | 21.4 | 4.59 | 2.23 | 9.69
16 | O=c1[nH]cnc2c1ncn2[C@H]1CC[C@@H](CO)O1 [Didanosine] | 1.69 | -3.05 | 4.04 | -1.02 | 4.2
17 | CCCCC[C@H](O)/C=C/[C@@H]1[C@H]2C/C(=C/CCCC(=O)O)O[C@H]2C[C@H]1O [Prostaglandin I2 (sodium salt)] | 0.101 | 3.79 | 11.9 | 1.5 | 4.02
18 | CN1CCC(=C2c3ccccc3CCn3c(C=O)cnc32)CC1 [Alcaftadine] | -1.49 | 3.88 | 20.6 | -3 | -2.52
19 | CC(COc1ccccc1)N(CCCl)Cc1ccccc1 (stereo not given) [Phenoxybenzamine (hydrochloride)] | 4.28 | 2.85 | 18.5 | -1.54 | 2.87
20 | Cc1nc(Nc2ncc(C(=O)Nc3c(C)cccc3Cl)s2)cc(N2CCN(CCO)CC2)n1 [Dasatinib] | 11.4 | -1.6 | -4.95 | 1.58 | -0.962
21 | CC(C)(CO)c1cc2cc(NC(=O)C3(c4ccc5c(c4)OC(F)(F)O5)CC3)c(F)cc2n1C[C@@H](O)CO | 16.7 | 3.44 | 15.2 | 6.02 | 6.53
22 | O=C(O)CCCc1ccccc1 [Sodium 4-Phenylbutyrate] | -1.36 | 2.31 | -3.38 | 1.43 | 5.24
23 | CC(=O)OCC(=O)[C@@]1(O)CC[C@H]2[C@@H]3CCC4=CC(=O)CC[C@]4(C)[C@@]3(F)[C@@H](O)C[C@@]21C [Fludrocortisone Acetate] | -4.21 | 4.97 | -1.84 | 0.633 | 1.96
24 | CC(C)OC(=O)CCC/C=C\C[C@@H]1[C@@H](/C=C/[C@@H](O)COc2cccc(C(F)(F)F)c2)[C@H](O)C[C@@H]1O [Fluprostenol isopropyl ester] | 7.89 | -1.38 | 5.82 | 8.61 | 7.99
25 | CC(C(=O)O)c1cccc(C(=O)c2ccccc2)c1 (racemic) [(±)-Ketoprofen] | 0.309 | -1.06 | 8.57 | 6.2 | 11.1
26 | CCOC(=O)[C@@](C)(N)Cc1ccc(O)c(O)c1 [Methyldopate] | 14.5 | 1.24 | -2.29 | -2.04 | -2.04
27 | CN(C/C=C/c1ccccc1)Cc1cccc2ccccc12 [Naftifine (hydrochloride)] | 11.1 | -5.96 | -7.66 | 1 | 7.26

— the supplement of paper PMC10515830
